Results filed as inconclusive are left out. Activity calls are given as the source filed them. How the source made its calls: active means hit-call score of the fitted dose curve at least 0.9, where 1 is the maximum; inconclusive means response in the unintended direction; inactive means score below 0.9.
Experiment: ATG_XTT_Cytotoxicity: Cytotoxicity Assessment in the Attagene TRANS-FACTORIAL HepG2 Assay (AID 2283584)
Summary of the method: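 Viability endpoint from XTT after 24 h chemical exposure of reporter-transfected human HepG2 liver cells; signal loss fitted relative to DMSO negative control.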
In the case of CC(c1cc(C(C)(C)C)cc(C(C)(C)C)c1O)c1cc(C(C)(C)C)cc(C(C)(C)C)c1O, the outcome is reported as “inactive”.
With CCCC=C(C=O)CC the outcome was “inactive”.
With CCC(=O)C1CC(C(C)C)CC=C1C (stereo not drawn) the outcome was “inactive”.
With Cc1ccc2c(c1)CCCN2 the outcome was “inactive”.
For CCc1cccc(CC)c1, the outcome was “inactive”.
With CC1=CP(=O)(c2ccccc2)CC1 (stereo not drawn) the outcome was “inactive”.
In the case of CC(C)CO, the outcome is reported as “inactive”.
For N#Cc1ccc(C(c2ccc(C#N)cc2)n2cncn2)cc1, the outcome was “inactive”.
With C=CC(=O)NCOCCCC the outcome was “inactive”.
In the case of CC(=O)CCC1=C(C)CCCC1(C)C, the outcome is reported as “inactive”.
In the case of CC(C=O)c1ccccc1 (stereo not drawn), the outcome is reported as “inactive”.
With CC1=NN(c2ccc(S(=O)(=O)O)cc2)C(=O)C1N=Nc1ccccc1 (stereo not drawn) the outcome was “inactive”.
For C1CCSC1, the outcome was “inactive”.
In the case of CC(C)CCOCc1ccccc1, the outcome is reported as “inactive”.
For CCOC(=O)CC(=O)c1ccccc1, the outcome was “inactive”.
With Cc1c[nH]c(=O)[nH]c1=O the outcome was “inactive”.
For COc1cc(O)c(C(=O)c2ccccc2)cc1S(=O)(=O)O, the outcome was “inactive”.
For CCCCCC1=CCCC1=O, the outcome was “inactive”.
For NNS(=O)(=O)c1ccc(Oc2ccc(S(=O)(=O)NN)cc2)cc1, the outcome was “inactive”.
For C=CC(C)(CCC=C(C)C)OC(=O)C=Cc1ccccc1 (stereo not drawn), the outcome was “inactive”.
For c1ccc(-c2nc3ccccc3[nH]2)cc1, the outcome was “inactive”.
With CC(C)(CO)C(O)C(=O)NCCCO (stereo not drawn) the outcome was “inactive”.
In the case of CC(C)C(=O)OCCc1ccccc1, the outcome is reported as “inactive”.
In the case of CCC[Si](OC)(OC)OC, the outcome is reported as “inactive”.
With O=C1c2ccccc2C(=O)c2cc(S(=O)(=O)O)ccc21 the outcome was “inactive”.
In the case of CC(C)=NNC(N)=S, the outcome is reported as “inactive”.
For O=C(Oc1ccccc1)c1ccccc1O, the outcome was “inactive”.
For c1ccc2sc(SSN3CCOCC3)nc2c1, the outcome was “inactive”.

From PubChem BioAssay (EPA / NIEHS)
